From PubChem
In the library only some 2.7% were active in any assay of this set; here they are far more common.
GLP-1R agonist: qHTS of GLP-1 Receptor Agonists; Potency, µM (titrated, usually from 45.6 µM), without a hit: top-dose activation, actives largely listed as activators; 380,000 compounds, 0.007% hits; Glucagon-like peptide 1 receptor (Homo sapiens), P43220; HEK293 GLP-1R CRE-luciferase, luminescence, 4-6 h; cells express a hypersensitive GLP-1R form; also: % of control where 0% means no effect
GLP-1R inv ag: qHTS of GLP-1 Receptor Inverse Agonists (Inhibition Mode); Glucagon-like peptide 1 receptor (Homo sapiens), P43220; HEK293 GLP-1R CRE-luciferase, luminescence, 24 h; GLP-1R form is constitutively active; Potency, µM (titrated, usually from 38.3 µM), without a hit: at the highest dose activity change, negative = inhibition, most hits filed as inhibitors; 410,000 compounds, 1.6% hits; AID 624417, 2012; also: % is scaled to controls: 0 for no effect and ±100 for the full control effect; nearly all actives have a fitted effect of over 55% in size
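Inverse agonists were sought by their lowering of basal cAMP reporter luciferase output in HEK293 cells stably carrying constitutively active human GLP-1R, after 24 h compound treatment.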
HEK293 tox: qHTS of GLP-1 Receptor Inverse Agonists: Cytotox Screen | HEK293 cAMP-luciferase reporter cells, luminescence, 24 h | Potency, µM (highest dose often 38.3 µM), for the others: at the top dose activity change, negative = inhibition, most hits filed as inhibitors | 410,000 compounds, 0.13% hits;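 also: loss of luciferase light is scored as toxicity; % is scaled to controls: 0 for no effect and ±100 for the full control effect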
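Compound-treated cells are incubated 24 hr at 37 deg C under 5% CO2 after a 12 hour attachment period, then luciferase detection reagent is added and luminescence is measured following 12 min at room temperature; lowered signal indicates toxicity.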
IDH1 R132H inh: qHTS for Inhibitors of mutant isocitrate dehydrogenase 1 (IDH1): qHTS. Isocitrate dehydrogenase [NADP] cytoplasmic (Homo sapiens), O75874. 390,000 compounds, 0.093% hits. Potency, µM (titrated, usually from 76.6 µM), without a hit: at the top dose activity change, negative = inhibition, hits mostly inhibitors. AID 602179, 2012. IDH1-R132H enzyme, NADPH consumption, diaphorase/resazurin fluorescence; also: % is scaled to controls: 0 for no effect and ±100 for the full control effect; nearly all actives have a fitted effect of over 65% in size
Target sequence (O75874 whole entry R132H, stated change not applied): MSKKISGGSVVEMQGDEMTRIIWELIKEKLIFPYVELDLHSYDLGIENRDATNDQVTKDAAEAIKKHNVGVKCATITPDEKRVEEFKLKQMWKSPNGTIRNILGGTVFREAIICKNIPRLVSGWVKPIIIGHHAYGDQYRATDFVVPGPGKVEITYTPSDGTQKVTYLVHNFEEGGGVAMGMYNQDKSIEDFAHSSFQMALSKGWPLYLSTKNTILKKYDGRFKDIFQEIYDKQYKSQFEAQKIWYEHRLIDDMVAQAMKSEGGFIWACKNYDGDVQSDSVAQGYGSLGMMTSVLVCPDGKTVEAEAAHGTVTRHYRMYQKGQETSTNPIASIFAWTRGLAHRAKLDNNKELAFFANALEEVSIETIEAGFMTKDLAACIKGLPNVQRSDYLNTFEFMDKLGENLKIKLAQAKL
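IDH1-R132H (0.5 ug/mL dispensed) in pH 7.5 Tris buffer was preincubated 30 min with compound, then given a substrate mix of 0.016 mM NADPH and 2 mM alpha-KG for 80 min at room temperature; remaining NADPH was read by diaphorase/resazurin fluorescence.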
rTrxR1 inhibitor: qHTS Assay for Inhibitors of Mammalian Selenoprotein Thioredoxin Reductase 1 (TrxR1): qHTS. recombinant rTrxR1, NADPH fluorescence consumption, selenite substrate. Potency, µM (series often up to 114 µM), for inactives: at the highest dose activity change, negative = inhibition, actives largely listed as inhibitors. 390,000 compounds, 1% hits. AID 588453, 2011; also: % is scaled to controls: 0 for no effect and ±100 for the full control effect; nearly all actives have a fitted effect of over 65% in size
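Rat TrxR1 (90 nM in the dispensed reagent) was pre-reduced with 400 uM NADPH for 5 min at room temperature, then incubated with compound for 15 min. After 400 uM selenite was added, NADPH fluorescence (Ex 340/Em 450 nm) was followed for 8 min.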
TrxR1 substrate: qHTS Assay for Substrates of Mammalian Selenoprotein Thioredoxin Reductase 1 (TrxR1): qHTS; Thioredoxin reductase 1, cytoplasmic (Rattus norvegicus), O89049; Potency, µM (highest dose often 114 µM), without a hit: top-dose activity change, negative = substrate turnover; AID 588456, 2011; 390,000 compounds, 0.01% hits; purified TrxR1 substrate turnover, NADPH consumption readout; also: % is scaled to controls: 0 for no effect and ±100 for the full control effect; nearly all actives have a fitted effect of over 50% in size
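Rat TrxR1, dispensed at 90 nM, was prereduced with 400 uM NADPH (final) for 5 min at ~22 deg C, then incubated with compound 15 min before 400 uM selenite. A first-read NADPH fluorescence drop versus no-compound background flagged substrates.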
The depositor's hits bear a star; ? = inconclusive; . = no result shown; [ ] = another dose, or the depositor's remark. Calls follow the shape of the dose curve; as a rule, active = well fitted curve in the direction sought with a large enough effect; inconclusive = small, poorly fitted or top-dose-only effect, or another doubt; inactive = no such curve, though single readings can be large; an effect the other way counts as inactive or inconclusive. Potency is read from the fitted curve at half-maximal effect.

SMILES	GLP-1R agonist	GLP-1R inv ag	HEK293 tox	IDH1 R132H inh	rTrxR1 inhibitor	TrxR1 substrate
O=C(Nc1nc(-c2cccc([N+](=O)[O-])c2)cs1)C(c1ccccc1)c1ccccc1	-20%	1.6µM*	50%	-3%	12%	0%
CCN=C1S/C(=C\c2cn(CC)c3ccccc23)C(=O)N1CC	14µM*	?	-9%	4%	1%	-1%
COc1ccc(C(=O)NC(Oc2ccccc2)C(Cl)(Cl)Cl)cc1 (stereo unspecified)	-1%	0%	4%	11%	11µM*	-2%
COc1ccc(/C=N/NC(=O)c2cc(C34CC5CC(CC(C5)C3)C4)[nH]n2)cc1OC	14%	3%	7%	6%	6%[57.1 µM]	0%[57.1 µM]
O=C(COc1ccc(C(=O)c2ccccc2)cc1)NC1CCCCCC1	1%	8.9µM*	-13%	3%	-2%	-11%
CCOc1cc2[nH]c(=O)n(CCCCC(=O)N3CCN(c4ccccc4)CC3)c(=O)c2cc1OCC	.	11%	3%	-5%	11%[57.1 µM]	2%[57.1 µM]
CC1(C)CC(=O)C2=C(C1)NC(Nc1nc3ccccc3o1)=NC2c1cccnc1 (stereo unspecified)	.	.	.	.	17%	10%
Cc1ccc(Cn2cc(S(=O)(=O)c3cccc(Cl)c3)c(=O)c3cc(F)c(N4CCCCC4)cc32)cc1	.	5%	-24%	-8%	30%	16%
COc1cccc2cc(C(=O)C3=C(O)C(=O)N(Cc4ccco4)C3c3cccnc3)oc12 (stereo unspecified)	-6%	29%	1%	-4%	?	-16%
Cc1ccc2oc(-c3cccc(NC(=O)COc4ccc(Cl)cc4C)c3C)nc2c1	.	.	.	.	13%	4%
COc1ccc(NC(=O)CN(C)C(=O)c2cn(-c3ccccc3)nc2-c2cccs2)cc1	-1%	11µM*	-4%	8%	9%	-6%
CCC(=O)N1c2ccccc2CC1C(=O)NCCc1ccc(OC)cc1OC (stereo unspecified)	.	10%	-15%	-17%	9%[57.1 µM]	2%[57.1 µM]
CCN(CC)S(=O)(=O)c1ccc(N2CCN(c3ccccc3OC)CC2)c(N)c1	4%	10µM*	-1%	9%	3%	-9%
O=C(O)c1ccc(N/N=C/c2ccc(OC(=O)c3ccccc3Cl)cc2)cc1	0%	7.1µM*	1%	1%	3%[57.1 µM]	7%[57.1 µM]
CCOC(=O)c1ccc(N=c2sc(C(=O)OC)cc(=O)n2Cc2ccco2)cc1	7%	4.5µM*	?	-6%	2%[57.1 µM]	-12%
CCN(c1ccccc1)S(=O)(=O)c1c(C)nc2scc(C)n2c1=O	.	-5%	14%	-9%	-2%	-6%
O=C(O)c1ccc(C2Nc3ccccc3-c3nnc(SCc4ccc(Cl)cc4)nc3O2)cc1 (stereo unspecified)	.	2%	2%	-4%	13%	1%
O=C(NCCOc1ccccc1)c1cncc(Br)c1	7%	-3%	2%	12%	13%	2%
O=C(OCc1cc(=O)n2nc(-c3cccs3)sc2n1)c1ccc(Cl)cc1	.	17%	1%	-10%	4%[57.1 µM]	-1%[57.1 µM]
CC(C)(C)c1ccc(C(=O)NNc2cc(N3CCCCC3)nc(N3CCCCC3)n2)cc1	-9%	3.2µM*	?	4%	-4%	-12%
COc1ccccc1C(=O)Nc1ccnn1C1CCN(Cc2cn(C)c3ccccc23)CC1	3%	11µM*	-28%	-2%	12%	5%
CC(=O)Nc1ccc(S(=O)(=O)c2cc(O)ccc2O)cc1	-3%	11%	10%	6%	18µM*	-1%
CCNc1nc(C#N)nc(NCC)n1	.	.	.	.	17%	9%[0.0914 µM]
CCOc1ccc(-c2nnc(SCC(=O)NCc3ccccc3)nc2-c2ccc(OCC)c(OC)c2)cc1OC	.	42%	0%	6%	8%[57.1 µM]	-2%[57.1 µM]
Cn1c(=O)n(C)c2cc(CNCc3ccccc3Cl)ccc21	.	-16%	-7%	-9%	20%	0%
SMILES	GLP-1R agonist	GLP-1R inv ag	HEK293 tox	IDH1 R132H inh	rTrxR1 inhibitor	TrxR1 substrate
CCOC(=O)c1sc2nc(CC(=O)OC)nc(N3CCN(c4ccc(OC)cc4)CC3)c2c1C	20%	4µM*	-7%	0%	12%	-5%[57.1 µM]
Nc1c(C(=O)NCC2CCCO2)sc2nc3c(c(-c4ccco4)c12)CC/C3=C\c1ccco1 (stereo unspecified)	-24%	5%	-12%	4%	14µM*	-14%
Cc1cc(C)c2cc(C#N)c(SCC(=O)NCc3ccco3)nc2c1	-1%	-2%	-27%	-1%	56µM*	1%
COc1ccc2nc(Cl)c(C3CC(c4ccco4)=NN3C(=O)CCC(=O)O)cc2c1 (stereo unspecified)	0%	13%	0%	1%	-6%[57.1 µM]	7%[57.1 µM]
Nc1cc2c3c(cccc3c1)C(=O)N(CCN1CCCC1)C2=O	-8%	?	0%	-21%	5%	-6%
COc1ccccc1NC(=S)NCCSc1ccc(C)cc1	1%	11µM*	?	-4%	-12%	-7%
Cc1nc([N+](=O)[O-])c(Br)n1CC(=O)c1ccc(Cl)cc1	-48%	?	-18%	-2%	2.5µM*	11%[57.1 µM]
Cc1ccc(S(=O)(=O)N2CN(Cc3ccco3)c3nc4ccccc4nc32)cc1	1%	?	-2%	2%	?	2%
CC(C)(C)c1cc(C(=O)N/N=C/c2ccc(O)cc2)n(-c2ccccc2)n1	-4%	2µM*	9%	-3%	-11%	-15%
COc1ccc(S(=O)(=O)N2CCOc3ccccc32)cc1	-3%	3.5µM*	?	4%	-11%	-13%
